From PubChem BioAssay (NCATS)
Inconclusive results are not listed. Entries that show only a call come without a potency. Activity calls are given as the source filed them. The call rests on the fitted dose curve; in most records, active means well fitted curve in the direction sought with a large enough effect; inconclusive means small, poorly fitted or top-dose-only effect, or another doubt; inactive means no such curve, though single readings can be large; an effect the other way counts as inactive or inconclusive.

target: Voltage-gated inwardly rectifying potassium channel KCNH2 (Homo sapiens) (UniProt Q12809); experiment: qHTS Assay for Small Molecule Inhibitors of the Human hERG Channel Activity (AID 588834); conditions: U2OS BacMam hERG, FluxOR thallium flux fluorescence; series mostly up to 46.1 µM;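 further: top concentration of the series differs between compounds; lower thallium flux fluorescence means stronger hERG block; nearly all actives have a fitted effect of over 50% in size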
Sequence (Q12809 whole entry, looked up): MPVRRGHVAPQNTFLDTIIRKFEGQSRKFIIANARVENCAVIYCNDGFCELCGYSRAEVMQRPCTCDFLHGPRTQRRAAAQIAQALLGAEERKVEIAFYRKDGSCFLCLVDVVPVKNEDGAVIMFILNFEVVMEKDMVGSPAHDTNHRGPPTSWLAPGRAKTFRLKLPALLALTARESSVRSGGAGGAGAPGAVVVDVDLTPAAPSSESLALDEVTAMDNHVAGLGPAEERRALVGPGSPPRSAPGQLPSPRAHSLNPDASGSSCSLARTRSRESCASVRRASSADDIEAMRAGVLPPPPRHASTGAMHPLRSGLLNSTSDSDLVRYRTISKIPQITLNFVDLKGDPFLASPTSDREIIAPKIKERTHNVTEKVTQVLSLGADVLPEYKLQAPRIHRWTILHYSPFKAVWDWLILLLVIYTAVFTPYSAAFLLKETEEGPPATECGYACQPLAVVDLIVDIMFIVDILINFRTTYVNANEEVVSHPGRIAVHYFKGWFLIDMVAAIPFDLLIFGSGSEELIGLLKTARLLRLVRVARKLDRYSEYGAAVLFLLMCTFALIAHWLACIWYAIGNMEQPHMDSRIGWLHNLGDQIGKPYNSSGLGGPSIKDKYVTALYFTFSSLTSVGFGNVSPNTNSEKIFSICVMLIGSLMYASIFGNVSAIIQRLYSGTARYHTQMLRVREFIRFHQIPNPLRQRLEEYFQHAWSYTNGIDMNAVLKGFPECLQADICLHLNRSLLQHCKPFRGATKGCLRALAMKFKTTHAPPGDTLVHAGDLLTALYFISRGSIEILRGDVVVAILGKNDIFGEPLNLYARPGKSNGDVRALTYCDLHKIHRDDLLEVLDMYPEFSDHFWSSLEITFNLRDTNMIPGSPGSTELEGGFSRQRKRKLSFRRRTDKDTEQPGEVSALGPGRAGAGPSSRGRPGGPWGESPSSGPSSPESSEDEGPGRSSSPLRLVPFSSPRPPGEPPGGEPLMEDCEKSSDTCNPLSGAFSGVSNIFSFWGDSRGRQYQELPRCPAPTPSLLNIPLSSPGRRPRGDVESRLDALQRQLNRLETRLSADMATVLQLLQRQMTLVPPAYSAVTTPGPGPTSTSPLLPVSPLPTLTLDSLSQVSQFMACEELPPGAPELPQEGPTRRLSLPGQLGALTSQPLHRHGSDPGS
How it was run: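 U2OS cells transduced with hERG via BacMam (MOI ~100), plated 2000/well, loaded with FluxOR thallium dye, compound ~10 min, then stimulation buffer; fluorescence decrease read kinetically; AC50 from Hill fits.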

SMILES	Potency
O=C(O)CCNC(=O)c1ccc(N=Nc2ccc(O)c(C(=O)O)c2)cc1	inactive
CCC(C)(Oc1ccc(C2(c3ccc(OC(C)(CC)C(=O)O)cc3)CCCCC2)cc1)C(=O)O (stereo unspecified)	inactive
O=C1c2ccccc2-c2n[nH]c3cccc1c23	inactive
O=C(O)c1cccnc1Nc1cccc(C(F)(F)F)c1	inactive
COC1=C(OC)C(=O)C(CCCCCCCCCCO)=C(C)C1=O	inactive
CCCCc1ccc2nc(NC(=O)OC)[nH]c2c1	inactive
COCCCOc1ccnc(CS(=O)c2nc3ccccc3[nH]2)c1C (stereo unspecified)	inactive
CC1(C)CCC(C)(C)c2cc(NC(=O)c3ccc(C(=O)O)cc3)ccc21	inactive
C=C(c1ccc(C(=O)O)cc1)c1cc2c(cc1C)C(C)(C)CCC2(C)C	inactive
Oc1ccc(OCc2ccccc2)cc1	inactive

target: Luciferin 4-monooxygenase (Photinus pyralis) (UniProt P08659); experiment: Biochemical firefly luciferase enzyme assay for NPC (AID 624030); further: nearly all actives have a fitted effect of over 70% in size; further: potency means the concentration at half of the fitted maximal effect; conditions: purified P. pyralis luciferase, luminescence, 5 min; series mostly up to 58.6 µM
Sequence (P08659 whole entry, looked up): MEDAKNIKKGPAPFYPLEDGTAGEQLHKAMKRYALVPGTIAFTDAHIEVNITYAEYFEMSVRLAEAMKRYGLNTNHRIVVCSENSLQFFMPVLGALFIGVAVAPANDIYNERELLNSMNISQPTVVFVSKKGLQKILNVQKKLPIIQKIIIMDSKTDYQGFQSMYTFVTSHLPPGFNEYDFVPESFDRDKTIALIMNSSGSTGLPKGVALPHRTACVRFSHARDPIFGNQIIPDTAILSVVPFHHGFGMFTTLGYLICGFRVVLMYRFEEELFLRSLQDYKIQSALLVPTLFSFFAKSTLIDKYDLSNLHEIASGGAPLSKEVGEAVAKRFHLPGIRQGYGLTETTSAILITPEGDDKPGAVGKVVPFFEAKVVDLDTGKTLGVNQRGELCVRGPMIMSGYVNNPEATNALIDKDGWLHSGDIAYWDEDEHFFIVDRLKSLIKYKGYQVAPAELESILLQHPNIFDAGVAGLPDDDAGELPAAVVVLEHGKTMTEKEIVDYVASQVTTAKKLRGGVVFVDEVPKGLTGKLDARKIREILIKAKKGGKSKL
How it was run: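 Direct inhibition of firefly luciferase enzyme (10 nM final, 50 mM Tris Acetate) assessed by luminescence within 5 minutes. Percent activity scaled between DMSO and PTC124 positive control, with concentration-effect curves classified by fit quality and response.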

SMILES	Potency
Cc1ccc(NC(=O)c2ccc(CN3CCN(C)CC3)cc2)cc1Nc1nccc(-c2cccnc2)n1	12.8 µM (active)
Cc1nc(-c2ccc(OCC(C)C)c(C#N)c2)sc1C(=O)O	0.0361 µM (active)
CN(C)CCc1c[nH]c2ccc(Cn3cncn3)cc12	inactive
NC(=O)Cc1cccc(C(=O)c2ccccc2)c1N	inactive
c1cnc2cc3c(cc2n1)C1CNCC3C1	inactive
COc1cc2c(N3CCN(C(=O)Nc4ccc(OC(C)C)cc4)CC3)ncnc2cc1OCCCN1CCCCC1	inactive
Cc1cccc(C)c1OCC(=O)N[C@@H](Cc1ccccc1)[C@@H](O)C[C@H](Cc1ccccc1)NC(=O)[C@H](C(C)C)N1CCCNC1=O	inactive
COc1cc2c(cc1OC)C1CC(=O)C(CC(C)C)CN1CC2 (stereo unspecified)	inactive
O=C1CCc2ccc(OCCCCN3CCN(c4cccc(Cl)c4Cl)CC3)cc2N1	inactive
CC(C)[N+]1(C)[C@@H]2CC[C@H]1CC(OC(=O)C(CO)c1ccccc1)C2 (stereo partly specified)	inactive
COC1=C(OC)C(=O)C(CCCCCCCCCCO)=C(C)C1=O	inactive
C=CCc1cc(OC)c(O)c(C(=O)NCCO)c1	inactive
COc1cc(C(C)=O)ccc1OCCCN1CCC(c2noc3cc(F)ccc23)CC1	inactive
CC(C)c1nc(CN(C)C(=O)N[C@H](C(=O)N[C@@H](Cc2ccccc2)C[C@H](O)[C@H](Cc2ccccc2)NC(=O)OCc2cncs2)C(C)C)cs1	inactive
COc1ccc2cc([C@H](C)C(=O)O)ccc2c1	inactive
Cc1nccn1CC1CCc2c(c3ccccc3n2C)C1=O (stereo unspecified)	inactive
Cc1nc2n(c(=O)c1CCN1CCC(c3noc4cc(F)ccc34)CC1)CCCC2	inactive
CC(C)Oc1ccc2c(=O)c(-c3ccccc3)coc2c1	2.03 µM (active)
CC1=C(C(=O)O)N2C(=O)[C@@H](NC(=O)[C@H](N)C3=CCC=CC3)[C@H]2SC1	inactive
COC(=O)N[C@H](C(=O)N[C@@H](Cc1ccccc1)[C@@H](O)CN(Cc1ccc(-c2ccccn2)cc1)NC(=O)[C@@H](NC(=O)OC)C(C)(C)C)C(C)(C)C	inactive
Cc1ccc(Nc2nccc(N(C)c3ccc4c(C)n(C)nc4c3)n2)cc1S(N)(=O)=O	inactive
Cn1c(NCCN(CCO)CCCc2ccc([N+](=O)[O-])cc2)cc(=O)n(C)c1=O	inactive
CCC1=C(C)CN(C(=O)NCCc2ccc(S(=O)(=O)NC(=O)NC3CCC(C)CC3)cc2)C1=O (stereo unspecified)	inactive
COc1cc(Nc2c(C#N)cnc3cc(OCCCN4CCN(C)CC4)c(OC)cc23)c(Cl)cc1Cl	inactive

test system: not listed separately; experiment: S16 Schwann cell viability assay (CellTiter-Glo assay) (AID 624031); conditions: S16 rat Schwann cells viability, 24 h; series mostly up to 57.5 µM; further: nearly all actives have a fitted effect of over 70% in size; further: potency means the concentration at half of the fitted maximal effect
How it was run: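 This viability control uses native rat S16 Schwann cells grown in DMEM plus 10% FBS. After a 24 h compound treatment at 37 °C, CellTiter-Glo luminescence reports ATP content, scaled against DMSO-treated and cell-free wells.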

SMILES	Potency
CN(C)CCc1c[nH]c2ccc(Cn3cncn3)cc12	inactive
O=C(O)CCNC(=O)c1ccc(N=Nc2ccc(O)c(C(=O)O)c2)cc1	inactive
CCC(C)(Oc1ccc(C2(c3ccc(OC(C)(CC)C(=O)O)cc3)CCCCC2)cc1)C(=O)O (stereo unspecified)	inactive
COc1cc2c(cc1OC)C1CC(=O)C(CC(C)C)CN1CC2 (stereo unspecified)	inactive
O=C1c2ccccc2-c2n[nH]c3cccc1c23	inactive
O=C1CCc2ccc(OCCCCN3CCN(c4cccc(Cl)c4Cl)CC3)cc2N1	32.2 µM (active)
O=C(O)c1cccnc1Nc1cccc(C(F)(F)F)c1	inactive
C=CCc1cc(OC)c(O)c(C(=O)NCCO)c1	inactive
CCCCc1ccc2nc(NC(=O)OC)[nH]c2c1	inactive
COc1ccc2cc([C@H](C)C(=O)O)ccc2c1	inactive
Cc1nc2n(c(=O)c1CCN1CCC(c3noc4cc(F)ccc34)CC1)CCCC2	inactive
COCCCOc1ccnc(CS(=O)c2nc3ccccc3[nH]2)c1C (stereo unspecified)	inactive
CC1(C)CCC(C)(C)c2cc(NC(=O)c3ccc(C(=O)O)cc3)ccc21	inactive
C=C(c1ccc(C(=O)O)cc1)c1cc2c(cc1C)C(C)(C)CCC2(C)C	inactive
Oc1ccc(OCc2ccccc2)cc1	inactive
Cn1c(NCCN(CCO)CCCc2ccc([N+](=O)[O-])cc2)cc(=O)n(C)c1=O	inactive
CCC1=C(C)CN(C(=O)NCCc2ccc(S(=O)(=O)NC(=O)NC3CCC(C)CC3)cc2)C1=O (stereo unspecified)	inactive
